ABHD5-PLIN5 inh = inhibitors of human ABHD5-perilipin-5 interaction; Q00G26+Q8WTS1; Split G. princeps luciferase complementation, luminescence, 4 h; inhibition, % at 4 µM; 360,000 tested, 0.78% active; AID 602281;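 active = inhibition above the mean inhibition across every tested compound plus 3 SD, cut at about 22% in these data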
Target sequence (Q00G26 whole entry, looked up): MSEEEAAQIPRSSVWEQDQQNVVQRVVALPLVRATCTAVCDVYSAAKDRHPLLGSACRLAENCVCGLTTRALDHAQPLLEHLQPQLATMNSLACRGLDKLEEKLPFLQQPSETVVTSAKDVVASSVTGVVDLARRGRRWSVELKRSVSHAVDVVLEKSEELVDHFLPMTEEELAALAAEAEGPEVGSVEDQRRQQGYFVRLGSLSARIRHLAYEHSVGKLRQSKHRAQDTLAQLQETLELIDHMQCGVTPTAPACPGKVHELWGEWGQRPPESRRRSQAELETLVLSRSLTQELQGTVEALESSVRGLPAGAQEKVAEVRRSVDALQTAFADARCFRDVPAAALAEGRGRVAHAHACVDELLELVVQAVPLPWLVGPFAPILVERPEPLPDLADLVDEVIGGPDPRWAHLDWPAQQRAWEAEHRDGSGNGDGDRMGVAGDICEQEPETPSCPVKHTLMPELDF
Target sequence (Q8WTS1 whole entry, looked up): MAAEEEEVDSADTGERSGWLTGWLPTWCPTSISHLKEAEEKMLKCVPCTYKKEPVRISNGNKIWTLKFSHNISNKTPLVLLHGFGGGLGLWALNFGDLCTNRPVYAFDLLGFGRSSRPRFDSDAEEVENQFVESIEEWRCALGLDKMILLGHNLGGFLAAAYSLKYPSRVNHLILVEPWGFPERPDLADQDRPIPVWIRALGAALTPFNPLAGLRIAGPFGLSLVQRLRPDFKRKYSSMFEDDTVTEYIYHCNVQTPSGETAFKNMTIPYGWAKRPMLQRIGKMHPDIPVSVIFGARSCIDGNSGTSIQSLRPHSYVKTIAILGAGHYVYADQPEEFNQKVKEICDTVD
PRMT1 inh = PRMT1 (human) inhibition, primary screen; 370,000 tested, 1.3% active; AID 652257; inhibition, % at 2.79 µM; recombinant PRMT1, activity-based probe fluorescence polarization; Q99873;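 active = inhibition above about 21% made by adding two undisclosed values, limit read from the data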
TLR4 MyD88 comp = TLR4-MyD88 interaction inhibition in cells. O00206+Q99836. HeLa CL3-4 TLR4/MyD88 BLA complementation, FRET ratio. inhibition, % at 8.4 µM. 200,000 tested, 0.18% active. AID 861; in the data active = inhibition above about 25%
Granule exo inh = blocks lytic granule exocytosis. TALL-104 LAMP-1 surface exposure, flow cytometry; cells stimulated with thapsigargin and PMA. inhibition, % at 10 µM. 360,000 tested, 0.66% active. AID 651702;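 active = inhibition above about 55%, limit read from the data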
TLR9-MyD88 block = blocks human TLR9 binding to MyD88. CHO BLA complementation TLR9-MyD88, CCF4 FRET ratio. Q9NR96+Q99836. inhibition, % at 4.98 µM. 340,000 tested, 0.21% active;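 active = inhibition above the mean over all tested compounds plus 3 SD, cut at about 21% in these data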
NOD2 RIPK2 PPI = inhibitors of human NOD2-RIPK2 interaction; CHO BLA complementation NOD2-RIPK2, CCF4 ratio; inhibition, % at 4.98 µM; 360,000 tested, 0.38% active; in the data active = inhibition above about 21%
TLR4 MyD88 cnf = TLR4-MyD88 interaction inhibition confirmed; shares compounds with TLR4 MyD88 comp; HeLa CL3-4 BLA complementation, CCF4 FRET ratio; inhibition, % at 8.4 µM; 350 tested, 50% active;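 active = mean inhibition across three repeat runs above about 25% carried over from the earlier screen, limit read from the data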
BLA inh HeLa = inhibits beta-lactamase activity, counter-screen to TLR4-MyD88 binding inhibitors; 350 tested, 63% active; shares compounds with TLR4 MyD88 comp; AID 1237; inhibition, % at 8.4 µM; HeLa BLA reporter, CCF4 FRET ratio;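 active = mean inhibition over three repeats above about 26% taken from the earlier screen, limit read from the data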;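 note: HeLa cells stably expressing beta-lactamase reporter as counterscreen for TLR4-MyD88 inhibitors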
TLR9-MyD88 cf = confirmation of human TLR9-MyD88 binding inhibitors; inhibition, % at 4.98 µM; CHO TLR9/MyD88 BLA complementation, CCF4 FRET ratio; 680 tested, 51% active; shares compounds with TLR9-MyD88 block;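 active = mean inhibition across three repeats above about 21% taken from the earlier screen, limit read from the data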;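 note: blue over green emission ratio reports constitutive TLR9 MyD88 association via BLA complementation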
BLA counter-1 = counter-screen for TLR9-MyD88 inhibitors: non-selective beta-lactamase inhibitors. shares compounds with TLR9-MyD88 block. CHO-BLA cells, CCF4 FRET ratio, BLA reporter. inhibition, % at 4.98 µM. 680 tested, 7% active. AID 540251;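 active = mean inhibition above a 50% cutoff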;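 note: counterscreen of TLR9-MyD88 hits on CMV-driven BLA in CHO-K1 cells; higher means less blue over green ratio so more BLA blockade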
TLR9 CHO tox = counter-screen for TLR9-MyD88 inhibitors: cytotoxicity in CHO cells. shares compounds with TLR9-MyD88 block. luminescence. inhibition, % at 4.98 µM. 680 tested, 39% active. AID 588336; in the data active = inhibition above about 11%
ABHD5 PLIN5 conf = confirmation of human ABHD5-PLIN5 interaction inhibitors | shares compounds with ABHD5-PLIN5 inh | biochemical ABHD5-PLIN5 interaction, luminescence | inhibition, % at 4 µM | 2,200 tested, 67% active; in the data active = inhibition above about 23%
HNF4 counter = counter-screen for ABHD5-PLIN5 inhibitors: HNF4 split-luciferase; shares compounds with ABHD5-PLIN5 inh; HNF4 dimerization, luminescence, biochemical; inhibition, % at 4 µM; 2,200 tested, 77% active; AID 651674;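 active = mean inhibition across replicate wells exceeding the computed hit threshold, cut at about 13% in these data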;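 note: light from luciferase halves that rejoin when HNF4 fusion proteins dimerize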
NOD2-RIPK2 conf = confirmation of human NOD2-RIPK2 interaction inhibitors; 1,200 tested, 70% active; inhibition, % at 4.98 µM; shares compounds with NOD2 RIPK2 PPI; CHO cells, NOD2-RIPK2 BLA complementation, CCF4 FRET;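 active = mean inhibition across replicates above a set limit taken from the earlier primary screen, cut at about 21% in these data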
BLA counter-2 = hits BLA reporter in NOD2-RIPK2 inhibitor counterscreen | shares compounds with NOD2 RIPK2 PPI | CHO BLA reporter, CCF4 FRET ratio | inhibition, % at 4.98 µM | AID 624371 | 1,200 tested, 57% active;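 active = mean inhibition above the low-control mean inhibition plus three low-control SD, cut at about 11% in these data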
PRMT1 inh conf = confirmation of human PRMT1 inhibitors; recombinant His-PRMT1, activity-based probe fluorescence polarization; 3,300 tested, 42% active; shares compounds with PRMT1 inh; inhibition, % at 2.79 µM;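 active = mean inhibition across replicates above the hit cutoff derived for the earlier primary screen, cut at about 22% in these data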
Of the large screens only hits and unclear results are named; the others gave an inactive call (follow-up assays come after a bar, where shown). Only some compounds are listed: those with a hit (about 2.6% of all), similar ones and a draw of the others.

COc1ccc(O)c(/C=N/NC(=S)Nc2cccc(S(=O)(=O)N(C)C)c2)c1	TLR9-MyD88 block 26, NOD2 RIPK2 PPI 25 | TLR9-MyD88 cf inactive | BLA counter-1 inactive | TLR9 CHO tox 32 | NOD2-RIPK2 conf inactive | BLA counter-2 21
COc1ccc(CC(=O)Nc2nc(-c3cc(OC)ccc3OC)cs2)cc1	none
Cc1ccc(C(=O)N/C(=C/c2ccco2)C(=O)Nc2cccc(C(=O)O)c2)cc1	none (no result: ABHD5-PLIN5 inh, TLR4 MyD88 comp, Granule exo inh, TLR9-MyD88 block, NOD2 RIPK2 PPI)
CCCSc1nnc(NC(=O)c2sc3nc(-c4cccs4)ccc3c2N)s1	PRMT1 inh 28.4, TLR4 MyD88 comp 29.7, TLR9-MyD88 block 21.2 | TLR4 MyD88 cnf inactive | BLA inh HeLa 30.8 | TLR9-MyD88 cf 23.1 | BLA counter-1 inactive | TLR9 CHO tox inactive | PRMT1 inh conf inactive
O=C(N[C@H](C(=O)N1CCC[C@H]1C(=O)NC1CCCC1)C1CCCCC1)c1ccccn1	none (no result: ABHD5-PLIN5 inh, TLR4 MyD88 comp, Granule exo inh, TLR9-MyD88 block, NOD2 RIPK2 PPI)
CN(CCOC(=O)CSc1ccccc1)C1CN(Cc2cn(Cc3ccccc3F)nn2)S(=O)(=O)C1 (configuration not stated)	none (no result: ABHD5-PLIN5 inh, TLR4 MyD88 comp, Granule exo inh, TLR9-MyD88 block, NOD2 RIPK2 PPI)
C[C@@H]1CN(C(=O)OC(C)(C)C)CCN1c1ccc(N2CC[C@@H](O)C2)c(C#N)c1	none (no result: ABHD5-PLIN5 inh, TLR4 MyD88 comp, Granule exo inh, TLR9-MyD88 block, NOD2 RIPK2 PPI)
O=Cc1s/c(=N\S(=O)(=O)c2ccccc2)n(CCCCl)c1Cl	ABHD5-PLIN5 inh 36.9, PRMT1 inh 43.2, TLR4 MyD88 comp 30.1, TLR9-MyD88 block 37.0, NOD2 RIPK2 PPI 85.3 | TLR4 MyD88 cnf 28.4 | BLA inh HeLa inactive | TLR9-MyD88 cf 42.1 | BLA counter-1 inactive | TLR9 CHO tox 96.2 | ABHD5 PLIN5 conf 68.9 | HNF4 counter 106.9 | NOD2-RIPK2 conf 96.2 | BLA counter-2 36.2 | PRMT1 inh conf 37.2
CCCCNc1c(-c2ccc(OC)c(SC3CCCCC3)c2)nc2cnccn12	TLR9-MyD88 block 21, NOD2 RIPK2 PPI 40 (no result: PRMT1 inh, TLR4 MyD88 comp) | TLR9-MyD88 cf inactive | BLA counter-1 inactive | TLR9 CHO tox inactive | NOD2-RIPK2 conf 29 | BLA counter-2 42
Cn1c2ccccc2c(=O)c2ccc(C#Cc3ccc(N)cc3)cc21	TLR9-MyD88 block 41, NOD2 RIPK2 PPI 55 (no result: TLR4 MyD88 comp) | TLR9-MyD88 cf 32 | BLA counter-1 inactive | TLR9 CHO tox inactive | NOD2-RIPK2 conf 51 | BLA counter-2 60
CCCCCCn1c(=O)[nH]c2nc3cc(N)ccc3nc2c1=O	PRMT1 inh 124.0, TLR4 MyD88 comp 25.1 (no result: ABHD5-PLIN5 inh, Granule exo inh, TLR9-MyD88 block, NOD2 RIPK2 PPI) | TLR4 MyD88 cnf 29.6 | BLA inh HeLa 45.3 | PRMT1 inh conf 103.7
CC(C)N1CCc2c(sc(NC(=O)c3nc4ccccc4s3)c2C(N)=O)C1	none
Cc1cccc(N2C(=O)/C(=C\c3ccc(OC(F)F)cc3)c3ccccc3C2=O)c1	TLR9-MyD88 block 50 | TLR9-MyD88 cf 45 | BLA counter-1 inactive | TLR9 CHO tox inactive
S=c1[nH]c(-c2ccccc2)cn1/N=C/c1ccccc1Br	none
O=C(CN1C(=O)CCSc2ccccc21)Nc1cccc(Cl)c1F	none (no result: ABHD5-PLIN5 inh, TLR4 MyD88 comp, Granule exo inh, TLR9-MyD88 block, NOD2 RIPK2 PPI)
COc1cc(/C=C2\SC(=S)N(Nc3ncc(C(F)(F)F)cc3Cl)C2=O)ccc1O	TLR9-MyD88 block 26.3 | TLR9-MyD88 cf inactive | BLA counter-1 inactive | TLR9 CHO tox inactive
Cc1c(Cl)c([N+](=O)[O-])nn1CCCC(=O)Nc1sc2c(c1C#N)CCC2	TLR9-MyD88 block 23.3 | TLR9-MyD88 cf inactive | BLA counter-1 inactive | TLR9 CHO tox inactive
CCN(C(=O)COc1ccccc1C(=O)NCc1ccccc1)C1CCS(=O)(=O)C1 (configuration not stated)	none (no result: TLR4 MyD88 comp)
Nc1c(Cl)cc(-c2[nH]c3cc(C(=O)NCCO)ccc3c(=O)c2O)cc1Cl	TLR9-MyD88 block 21, NOD2 RIPK2 PPI 28 (no result: TLR4 MyD88 comp) | TLR9-MyD88 cf inactive | BLA counter-1 inactive | TLR9 CHO tox inactive | NOD2-RIPK2 conf 35 | BLA counter-2 38
CCCCCCOc1ccc(N2C(=O)CC(N3CCC(C(=O)OCC)CC3)C2=O)cc1 (configuration not stated)	none
CC(=O)Nc1cccc(C(=O)/C=C/c2ccc(N(C)C)cc2)c1	TLR9-MyD88 block 44, NOD2 RIPK2 PPI 57 | TLR9-MyD88 cf 24 | BLA counter-1 inactive | TLR9 CHO tox inactive | NOD2-RIPK2 conf 51 | BLA counter-2 58
N#C/C(=C/c1ccc(N2CCCCCC2)o1)c1ccc(Cl)cc1	ABHD5-PLIN5 inh 78, Granule exo inh 84, TLR9-MyD88 block 24, NOD2 RIPK2 PPI 39 (no result: PRMT1 inh) | TLR9-MyD88 cf inactive | BLA counter-1 inactive | TLR9 CHO tox 84 | ABHD5 PLIN5 conf 82 | HNF4 counter 111 | NOD2-RIPK2 conf 28 | BLA counter-2 14
CCCCCC(=O)N=Nc1c(O)[nH]c2ccc([N+](=O)[O-])cc12	TLR9-MyD88 block 23, NOD2 RIPK2 PPI active | TLR9-MyD88 cf inactive | BLA counter-1 inactive | TLR9 CHO tox inactive | NOD2-RIPK2 conf inactive | BLA counter-2 inactive
CC(C)C[C@H](NC(=O)c1ccccc1)C(=O)N1CCC[C@H]1C(=O)NCc1ccccc1	none (no result: ABHD5-PLIN5 inh, TLR4 MyD88 comp, Granule exo inh, TLR9-MyD88 block, NOD2 RIPK2 PPI)

Bioassay records as filed in PubChem BioAssay.
